Vif imaging = blocks HIV Vif function; HEK293T cells, Vif self-association by quenched fluorescence, imaging, 24 h; inhibition, % at 7.49 µM; 0.35% of 340,000 active; in the data active = inhibition above about 50%, passing the limit was not always enough; inconclusive = no clear call, values can overlap the other calls; inactive = below about 31%
PfHsp90 set2 = growth inhibition of yeast expressing Plasmodium Hsp90; inhibition, % at 9.4 µM; S. cerevisiae expressing PfHsp90, BacTiter-Glo ATP, 48 h; yeast lacking PDR1 and PDR3 efflux regulators; 0.32% of 310,000 active;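 active = every replicate shows inhibition above about 80%, whatever the replicate mean, limit read from the data; inconclusive = mean inhibition reaches the set limit but some replicate falls short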;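 note: 0% = DMSO neutral controls and 100% = 20 µM radicicol positive controls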
Wnt act = activates Wnt/beta-catenin signaling in a reporter cell assay | activator, plate reader | 1.2% of 300,000 active | activation, % at 9.35 µM; in the data active = activation above about 30%, passing the limit was not always enough; inconclusive = no clear call, values can overlap the other calls;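 note: 0% = neutral control wells and 100% = positive control wells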
MITF act = MITF TRPM1 promoter activation in melanoma cells | activation, % at 12.5 µM | SK-MEL-5 TRPM1-promoter luciferase, 24 h; % of positive control, neutral wells = 0 | AID 588334 | 0.75% of 300,000 active;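 active = mean activation of at least 80% with every replicate also reaching 80%; inconclusive = mean reaches 80% but some replicate falls short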;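 note: 0% = neutral control wells and 100% = parthenolide positive control wells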
esBAF inh = inhibitors of esBAF chromatin remodeling in mouse ES cells. 2% of 350,000 active. reporter increase, % at 12.5 µM. Bmi1-luciferase knock-in reporter, 24 h; 100% = twice the neutral-well signal; in the data active = activation above about 40%; inconclusive = no clear call, values can overlap the other calls;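 note: 0% = median of the plate's neutral control wells and 100% = double that signal; a rise in the Bmi1 reporter signal indicates esBAF inhibition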
Glyco luc inh = blocks N-linked glycosylation in D54 reporter cells | D54 ERlucT glycosylation luciferase reporter, 24 h; percent of 100 nM tunicamycin response | reporter increase, % at 12.5 µM | 0.23% of 360,000 active | AID 588692;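 active = mean luciferase reporter signal, scaled so untreated is 0 and the glycosylation-blocking control 100, at or above a set limit in every replicate; inconclusive = mean reaches the limit but not every replicate does; inactive = mean below the limit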;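 note: luciferase carries N-glycosylation sites so blocking glycosylation raises the light; 0% = median of neutral control wells and 100% = median of 100 nM tunicamycin wells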
* hit, by the source's call; ? = inconclusive; . = not tested or not shown. Shown are actives, neighbours in structure and some others; about 3% of the full set was active somewhere.

SMILES	Vif imaging	PfHsp90 set2	Wnt act	MITF act	esBAF inh	Glyco luc inh
COc1cccc(-c2cc(C(=O)NCc3ccco3)no2)c1	5	-8	-4	63	45*	-3
CN(C)C(=O)c1nc(C#N)c(N(C)C)o1	2	.	-2	1	.	0
CC(C)N(CCC(=O)c1ccc2ccccc2c1)Cc1ccccc1	-3	114*	3	-1	4	-9
Oc1ccc(/C=N/Nc2ncnc3nc[nH]c23)cc1	6	16	1	-2	0	1
Cc1ccc2c(CN3CCC(C)CC3)cc(=O)oc2c1	-4	5	.	48	59*	-6
CC(=O)Nc1cccc(NC(=O)CSc2ccc(C(F)(F)F)cc2[N+](=O)[O-])c1	-22	-39	-1	-4	5	0
COC(=O)C1=NNC(C(=O)c2ccco2)C1c1ccccc1 (stereo not drawn)	2	-19	-1	-1	.	0
Nc1c(-c2ccc(Cl)cc2)cnn1-c1ccccc1	14	-12	?	92*	31	-1
O=C(Nc1ccccc1)C1=C[C@H](c2ccc(C(F)(F)F)cc2)C[C@H](OCCCCO)O1	4	11	10	42	34	0
COc1ccc(C)cc1S(=O)(=O)Nc1cc(Cl)ccc1Cl	7	-7	0	.	-3	-1
C/C=C/c1cnc2c(c1)C(=O)N([C@H](C)CO)C[C@H](C)[C@H](CN(C)S(=O)(=O)c1ccc(C)cc1)O2	.	.	.	.	-4	.
Cc1ccc(C(=O)/C=C/Nc2cccc(O)c2)cc1	-3	-14	.	-3	-60	-17
CCc1nc(C)cn1S(=O)(=O)c1ccc(Br)cc1	14	-17	51*	-5	-3	2
CCOC(=O)C1(Cc2ccccc2)CCN(Cc2cnn(C(C)C)c2)CC1	6	22	-2	-4	8	0
CC(=O)NCCNC(=O)c1ccc(CSc2ccc(Cl)cc2)cc1	3	-16	-2	65	54*	-3
Cc1cc(C)nc(/N=C(\N)Nc2ccc(CC(=O)OC(C)C)cc2)n1	3	1	-2	.	-10	48*
CCOc1ccc(N/C=C/C(=O)c2ccc(OC)c(OC)c2)cc1	1	-2	5	.	70*	-2
CS(=O)(=O)NCCSc1nnnn1-c1ccccc1	4	-9	.	-1	.	0
CC(C)NC(=O)c1[nH]nc2c1CCc1ccccc1-2	-11	4	.	.	13	-1
Cc1ccc(C)c(NC(=O)c2ccccc2NC(=O)C2CCCO2)c1 (stereo not drawn)	.	-3	60*	-2	.	4
COC(=O)c1ccc(NC(=S)Nc2ccc(O)cc2)cc1	5	13	1	3	.	-2
Cc1cc(O)ccc1N/C=C/c1onc(C)c1[N+](=O)[O-]	0	5	60*	26	.	-6
Cc1noc(C)c1NC(=O)Nc1cccc2c1O[C@H](CN(C)Cc1ccc(C(F)(F)F)cc1)[C@H](C)CN([C@H](C)CO)C2=O	.	.	.	.	-1	.
N/C(=N\OC(=O)c1cc(Cl)ccc1Cl)c1ccncc1	0	-8	-4	32	.	1
COc1ccccc1NC(=O)Cn1nnc(C(=O)NCc2cccs2)c1N	-1	5	-2	-22	-4	28*
SMILES	Vif imaging	PfHsp90 set2	Wnt act	MITF act	esBAF inh	Glyco luc inh
c1ccc(OCc2nc(-c3cccs3)no2)cc1	11	6	.	108*	58*	-3
Cc1cccc(OCC(=O)O/N=C(\N)c2ccccn2)c1C	.	5	20	?	72*	-3
CCOc1ccc(NC(=O)CN2CCN(S(=O)(=O)c3ccc(Cl)cc3)CC2)cc1	-4	23	-3	4	5	-1
CCOc1cc(C(=O)Nc2ccc(F)cc2)cc(Br)c1OC	2	-42	-3	4	.	-2
O=Cc1ccc(O)c2ncccc12	-2	124*	.	-62	-6	4
Cc1cccc(C)c1NC(=O)CNC(=O)Cc1c[nH]c2ccccc12	-12	4	-1	-11	4	1
O=C(Nc1nc2ccccc2[nH]1)c1cc(F)cc(F)c1	19	-6	22	50	-2	-1
